Data as given in PubChem BioAssay (EPA / NIEHS).
Several values for one entry are separate records, joined by “and”; a condition that tells them apart may be missing. Equal values may be shown once. Activity calls are given as the source filed them. How the source made its calls: active means hit-call score of the fitted dose curve at least 0.9, where 1 is the maximum; inactive means score below 0.9.

These molecules were tested on Matrix Metallopeptidase 1 (MMP1), MMP1 (gene 4312) (assay: BSK_BF4T_MMP1: BioMAP Diversity Plus: BF4T Assay for Matrix Metallopeptidase 1 (MMP1) Biomarker Activity (AID 2284270)). Conditions: primary human bronchial epithelial cells with fibroblasts.
How it was run: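 Co-culture of human bronchial epithelial cells and dermal fibroblasts; MMP-1 levels measured by ELISA 24 hours after chemical dosing, relative to DMSO. Cytotoxicity checked in parallel cultures by SRB total-protein staining.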

Compound | AC50 | outcome
O=C(O)C(F)(F)C(F)(F)C(F)(F)C(F)(F)C(F)(F)C(F)(F)C(F)(F)C(F)(F)C(F)(F)C(F)(F)F | 5.11 µM (active) and 5.66 µM (active) | –
O=C(O)C(F)(F)C(F)(F)C(F)(F)C(F)(F)C(F)(F)C(F)(F)F | – | inactive
O=C(O)CCC(F)(C(F)(F)F)C(F)(F)F | – | inactive

Each molecule was assayed on Matrix Metallopeptidase 3 (MMP3), MMP3 (gene 4314) (assay: BSK_BF4T_MMP3: BioMAP Diversity Plus: BF4T Assay for Matrix Metallopeptidase 3 (MMP3) Biomarker Activity (AID 2284271)). Conditions: primary human bronchial epithelial cells with fibroblasts.
How it was run: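 Co-culture of human bronchial epithelial cells and dermal fibroblasts dosed 24 h; MMP-3 measured by ELISA, positive-direction fit versus DMSO. Cytotoxicity tracked by SRB total-protein staining (560 nm) in parallel cultures.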

Compound | AC50 | outcome
O=C(O)C(F)(F)C(F)(F)C(F)(F)C(F)(F)C(F)(F)C(F)(F)C(F)(F)C(F)(F)C(F)(F)C(F)(F)F | 5.26 µM (active) and 3.33 µM (active) | –
O=C(O)C(F)(F)C(F)(F)C(F)(F)C(F)(F)C(F)(F)C(F)(F)F | – | inactive
O=C(O)CCC(F)(C(F)(F)F)C(F)(F)F | – | inactive

What follows are molecules tested on Tissue plasminogen activator (tPA), PLAT (gene 5327) (assay: BSK_BF4T_tPA: BioMAP Diversity Plus: BF4T Assay for Tissue plasminogen activator (tPA) Biomarker Activity (AID 2284272)). Conditions: primary human bronchial epithelial cells with fibroblasts.
How it was run: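 tPA level quantified by ELISA at 24 h post-treatment in bronchial epithelial/dermal fibroblast co-cultures, gain of signal scored against DMSO baseline. Parallel cultures stained with 0.1% SRB (560 nm) to flag overt cytotoxicity.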

Compound | AC50 | outcome
O=C(O)C(F)(F)C(F)(F)C(F)(F)C(F)(F)C(F)(F)C(F)(F)C(F)(F)C(F)(F)C(F)(F)C(F)(F)F | 4.42 µM (active) and 5.58 µM (active) | –
O=C(O)C(F)(F)C(F)(F)C(F)(F)C(F)(F)C(F)(F)C(F)(F)F | – | inactive
O=C(O)CCC(F)(C(F)(F)F)C(F)(F)F | – | inactive
